For some assays here: Potency and affinity values are given separately. Calls of active or inactive are those of the source.
settings: Ebola virus entry assay, green fluorescence channel
For efficacy in this document: 0% is about no effect.

Structure (SMILES) | efficacy
CN1CCc2cccc3c2[C@H]1Cc1ccc(O)c(O)c1-3 | 61.6% (inactive)
CCN(CC)CCCC(C)Nc1ccnc2cc(Cl)ccc12 (centres undefined) | 34.3% (inactive)
Cc1nccn1CC1CCc2c(c3ccccc3n2C)C1=O (centres undefined) | -22.2% (inactive)
NS(=O)(=O)Cc1noc2ccccc12 | -13.2% (inactive)
COC(=O)[C@@H]1CC2=CC(=O)CC[C@]2(C)[C@@]23O[C@@H]2C[C@@]2(C)[C@@H](CC[C@@]24CCC(=O)O4)[C@H]13 | -15.8% (inactive)
Nc1[nH]c(=O)ncc1F | 14.3% (inactive)
CC(=O)Nc1nnc(S(N)(=O)=O)s1 | -19.1% (inactive)
CC(C)NCC(O)COc1ccc(CCOCC2CC2)cc1 (centres undefined) | 65% (inactive)
OC(CCN1CCCC1)(c1ccccc1)C1CCCCC1 (centres undefined) | 120% (inactive)
CCOC(=O)Nc1ccc2c(c1)N(C(=O)CCN1CCOCC1)c1ccccc1S2 | 62.7% (inactive)
CN(C)C(=N)N=C(N)N | -14% (inactive)
CCN(C(C)=O)c1cccc(-c2ccnc3c(C#N)cnn23)c1 | 22.6% (inactive)
C[C@@H](O[C@H]1OCCN(Cc2n[nH]c(=O)[nH]2)[C@H]1c1ccc(F)cc1)c1cc(C(F)(F)F)cc(C(F)(F)F)c1 | 67.5% (inactive)
CN1CCN(C2=Nc3cc(Cl)ccc3Nc3ccccc32)CC1 | 95.2% (inactive)
OCCOCCN1CCN(C(c2ccccc2)c2ccc(Cl)cc2)CC1 (centres undefined) | 86% (inactive)
Nc1ccc(O)c(C(=O)O)c1 | 18.3% (inactive)
CCCCc1ncc(/C=C(\Cc2cccs2)C(=O)O)n1Cc1ccc(C(=O)O)cc1 | -11.8% (inactive)
Cc1ccccc1C(OCCN(C)C)c1ccccc1 (centres undefined) | 62.3% (inactive)
CC[C@@H](CO)NCCN[C@@H](CC)CO | -17.1% (inactive)

Structure (SMILES) | efficacy
Oc1ccc(C2CNCCc3c2cc(O)c(O)c3Cl)cc1 (centres undefined) | 16.5% (inactive)
Cn1cnc([N+](=O)[O-])c1Sc1ncnc2nc[nH]c12 | 14.5% (inactive)
COc1cc2nc(N3CCN(C(=O)c4ccco4)CC3)nc(N)c2cc1OC | 75.4% (inactive)
CC1OC(C)OC(C)O1 (centres undefined) | 12.6% (inactive)
CCOc1ccc2ccccc2c1C(=O)N[C@@H]1C(=O)N2[C@@H]1SC(C)(C)[C@@H]2C(=O)O | 20.5% (inactive)
COc1cc2c(cc1OC)[C@@H]1CC(=O)[C@@H](CC(C)C)CN1CC2 | 24.3% (inactive)
N=C(N)c1ccc(OCCCCCOc2ccc(C(=N)N)cc2)cc1 | 22.7% (inactive)
NNCCc1ccccc1 | -18.8% (inactive)
CCC1=C[C@@H]2CN(C1)Cc1c([nH]c3ccccc13)[C@@](C(=O)OC)(c1cc3c(cc1OC)N(C)[C@H]1[C@@](O)(C(=O)OC)[C@H](OC(C)=O)[C@]4(CC)C=CCN5CC[C@]31[C@@H]54)C2 | -100% (inactive)
Cc1cccc(Nc2ccncc2S(=O)(=O)NC(=O)NC(C)C)c1 | -34.9% (inactive)
O=C1N=C(O)CN1/N=C/c1ccc(-c2ccc([N+](=O)[O-])cc2)o1 | 24% (inactive)
CC(=O)Oc1ccccc1C(=O)Nc1ncc([N+](=O)[O-])s1 | 16.8% (inactive)
C[C@]12CC[C@@H]3c4ccc(O)cc4C[C@@H](CCCCCCCCCS(=O)CCCC(F)(F)C(F)(F)F)[C@H]3[C@@H]1CC[C@@H]2O (some centres undefined) | 40.4% (inactive)
CN(C)CCOC(C)(c1ccccc1)c1ccccn1 (centres undefined) | 20.1% (inactive)
CCCN(CCC)S(=O)(=O)c1ccc(C(=O)O)cc1 | -17.8% (inactive)
NC(=O)OCC(COC(N)=O)c1ccccc1 | -25.6% (inactive)
COc1cc(NCc2ccc3nc(N)nc(N)c3c2C)cc(OC)c1OC | 44.2% (inactive)
CC(=O)[C@]1(O)Cc2c(O)c3c(c(O)c2[C@@H](O[C@H]2C[C@H](N)[C@H](O)[C@H](C)O2)C1)C(=O)c1ccccc1C3=O | 27.8% (inactive)

settings: Ebola virus entry assay, blue channel fluorescence

Structure (SMILES) | outcome | AC50
CN1CCc2cccc3c2[C@H]1Cc1ccc(O)c(O)c1-3 | inactive | 
CCN(CC)CCCC(C)Nc1ccnc2cc(Cl)ccc12 (centres undefined) |  | 3.98 µM (active)
Cc1nccn1CC1CCc2c(c3ccccc3n2C)C1=O (centres undefined) | inactive | 
NS(=O)(=O)Cc1noc2ccccc12 | inactive | 
COC(=O)[C@@H]1CC2=CC(=O)CC[C@]2(C)[C@@]23O[C@@H]2C[C@@]2(C)[C@@H](CC[C@@]24CCC(=O)O4)[C@H]13 | inactive | 
Nc1[nH]c(=O)ncc1F | inactive | 
CC(=O)Nc1nnc(S(N)(=O)=O)s1 | inactive | 
CC(C)NCC(O)COc1ccc(CCOCC2CC2)cc1 (centres undefined) | inactive | 
OC(CCN1CCCC1)(c1ccccc1)C1CCCCC1 (centres undefined) | inactive | 
CCOC(=O)Nc1ccc2c(c1)N(C(=O)CCN1CCOCC1)c1ccccc1S2 | inactive | 
CN(C)C(=N)N=C(N)N | inactive | 
CCN(C(C)=O)c1cccc(-c2ccnc3c(C#N)cnn23)c1 | inactive | 
C[C@@H](O[C@H]1OCCN(Cc2n[nH]c(=O)[nH]2)[C@H]1c1ccc(F)cc1)c1cc(C(F)(F)F)cc(C(F)(F)F)c1 | inactive | 
CN1CCN(C2=Nc3cc(Cl)ccc3Nc3ccccc32)CC1 | inactive | 
OCCOCCN1CCN(C(c2ccccc2)c2ccc(Cl)cc2)CC1 (centres undefined) | inactive | 
Nc1ccc(O)c(C(=O)O)c1 | inactive | 
CCCCc1ncc(/C=C(\Cc2cccs2)C(=O)O)n1Cc1ccc(C(=O)O)cc1 | inactive | 
Cc1ccccc1C(OCCN(C)C)c1ccccc1 (centres undefined) |  | 10 µM (active)
CC[C@@H](CO)NCCN[C@@H](CC)CO | inactive | 

Structure (SMILES) | outcome | AC50
Oc1ccc(C2CNCCc3c2cc(O)c(O)c3Cl)cc1 (centres undefined) | inactive | 
Cn1cnc([N+](=O)[O-])c1Sc1ncnc2nc[nH]c12 | inactive | 
COc1cc2nc(N3CCN(C(=O)c4ccco4)CC3)nc(N)c2cc1OC | inactive | 
CC1OC(C)OC(C)O1 (centres undefined) | inactive | 
CCOc1ccc2ccccc2c1C(=O)N[C@@H]1C(=O)N2[C@@H]1SC(C)(C)[C@@H]2C(=O)O | inactive | 
COc1cc2c(cc1OC)[C@@H]1CC(=O)[C@@H](CC(C)C)CN1CC2 | inactive | 
N=C(N)c1ccc(OCCCCCOc2ccc(C(=N)N)cc2)cc1 | inactive | 
NNCCc1ccccc1 | inactive | 
CCC1=C[C@@H]2CN(C1)Cc1c([nH]c3ccccc13)[C@@](C(=O)OC)(c1cc3c(cc1OC)N(C)[C@H]1[C@@](O)(C(=O)OC)[C@H](OC(C)=O)[C@]4(CC)C=CCN5CC[C@]31[C@@H]54)C2 |  | 0.112 µM (active)
Cc1cccc(Nc2ccncc2S(=O)(=O)NC(=O)NC(C)C)c1 | inactive | 
O=C1N=C(O)CN1/N=C/c1ccc(-c2ccc([N+](=O)[O-])cc2)o1 | inactive | 
CC(=O)Oc1ccccc1C(=O)Nc1ncc([N+](=O)[O-])s1 | inactive | 
C[C@]12CC[C@@H]3c4ccc(O)cc4C[C@@H](CCCCCCCCCS(=O)CCCC(F)(F)C(F)(F)F)[C@H]3[C@@H]1CC[C@@H]2O (some centres undefined) | inactive | 
CN(C)CCOC(C)(c1ccccc1)c1ccccn1 (centres undefined) | inactive | 
CCCN(CCC)S(=O)(=O)c1ccc(C(=O)O)cc1 | inactive | 
NC(=O)OCC(COC(N)=O)c1ccccc1 | inactive | 
COc1cc(NCc2ccc3nc(N)nc(N)c3c2C)cc(OC)c1OC | inactive | 
CC(=O)[C@]1(O)Cc2c(O)c3c(c(O)c2[C@@H](O[C@H]2C[C@H](N)[C@H](O)[C@H](C)O2)C1)C(=O)c1ccccc1C3=O | inactive | 
